From PubChem BioAssay
The list is not random: actives were taken first. Their share in the collection is about 6.7%.
SW480 rereplic – induces DNA re-replication in SW480 colon adenocarcinoma cells; SW480 DNA re-replication, Hoechst DNA content imaging, 48 h; Potency, µM (titrated, usually from 46.1 µM), most hits filed as activators; 1.8% of 340,000 active; AID 624297; note: nearly all actives have a fitted effect of over 55% in size
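Image-based read-out: total Hoechst fluorescence of nuclei (405 nm excitation, 500-530 nm emission), with hits raising the fraction of high-intensity nuclei. SW480 colon cells incubated 48 hr with compounds at 37 C.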
MCF10A rereplic – DNA re-replication induction in MCF 10a cells; MCF 10A DNA re-replication, Hoechst nuclear intensity, 48 h; Potency, µM (top dose mostly 46.1 µM), most hits filed as activators; 2.9% of 350,000 active; note: nearly all actives have a fitted effect of over 50% in size
KB-V1 cytotox – kills drug-selected multidrug resistant KB-V1 cells; KB-V1 MDR cells viability, CellTiter-Glo, 72 h; Potency, µM (titrated, usually from 46.1 µM), hits mostly cytotoxic; 3.4% of 400,000 active; note: nearly all actives have a fitted effect of over 60% in size
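Following 72 h at 37 degrees C with compound, KB-V1 cell viability was read by CellTiter-Glo luminescence, medium being phenol-red-free DMEM plus 10% FBS; concentration-response parameters came from normalized, curve-fitted qHTS data.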
PINK1 modulator – PINK1 expression modulation. AID 624263. 0.2% of 410,000 active. PINK1 immunofluorescence, high-content cytometry, 24 h. Potency, µM (highest dose often 76.6 µM), usual class: activators; active = well fitted activation curve with a large enough effect; inconclusive = small, poorly fitted or top-dose-only effect; cell line not stated here; note: nearly all actives have a fitted effect of over 65% in size
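A stable cell line was treated with compounds at 5 concentrations for 24 hours, with CCCP as control. PINK1 levels and mitochondrial localization were measured by immunofluorescence with mitochondrial, cell and nuclear markers after fixation, read by laser-scanning cytometry.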
KB-3-1 tox – KB-3-1 parental cell cytotoxicity; Potency, µM (series often up to 46.1 µM), most hits filed as cytotoxic; AID 1347075; 1.4% of 400,000 active; KB-3-1 viability, CellTiter-Glo ATP luminescence, 72 h; note: nearly all actives have a fitted effect of over 60% in size
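Parental KB-3-1 adenocarcinoma cells in phenol-red-free DMEM with 10% FBS were pin-treated with compounds at several concentrations, incubated 72 h at 37 °C, and viability read by CellTiter-Glo luminescence; concentration-effect curves were fitted after normalization.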
Of the large screens only hits and unclear results are named; the others gave an inactive call; ! = a repeat was not active. Unless noted, calls come from the whole dose curve; as a rule, active = well fitted curve in the direction sought with a large enough effect; inconclusive = small, poorly fitted or top-dose-only effect, or another doubt; inactive = no such curve, though single readings can be large; an effect the other way counts as inactive or inconclusive.

NNc1cc2c(nn1)CCN(C(=O)c1ccccc1)C2	KB-3-1 tox 18µM (no result: SW480 rereplic, MCF10A rereplic)
O=C(c1cc(-c2cccnc2)nc2ccccc12)N1CCN(S(=O)(=O)c2ccc(Cl)s2)CC1	KB-V1 cytotox 9.2µM
CCc1nnc(NC(=O)C2Cc3ccccc3CN2S(=O)(=O)c2c(C)c(C)cc(C)c2C)s1 (stereo not drawn)	MCF10A rereplic inconclusive, KB-V1 cytotox 10µM
CCOC(=O)C1=C(C)N=c2s/c(=C\c3ccc(OCC(=O)O)cc3)c(=O)n2C1c1ccccc1 (stereo not drawn)	KB-V1 cytotox inconclusive
COc1ccc(O)c(C(=O)/C=C/c2cc3ccccc3o2)c1	SW480 rereplic inconclusive, MCF10A rereplic 2.6µM
CSCCC(NC(=O)COc1ccccc1)C(=O)NC1CCC(C)CC1 (stereo not drawn)	KB-V1 cytotox 8.2µM
O=C(c1ccccc1)N(c1ccccc1)c1nccc2ccccc12	none
Cc1ccc2cc(CN(CC3CCCO3)C(=S)Nc3ccccc3)c(=O)[nH]c2c1C (stereo not drawn)	SW480 rereplic 5.2µM, MCF10A rereplic 2.6µM, KB-V1 cytotox 2.3µM, KB-3-1 tox 7.3µM
CCCCNC(=O)c1ccc2c(c1)ncn2C1CCCCC1	none
Cc1ccccc1C(=O)N1CCN(c2ccc(NC(=O)CSc3ccc(Cl)cc3)cc2)CC1	MCF10A rereplic inconclusive, KB-V1 cytotox inconclusive, KB-3-1 tox 18µM
CC1CCC(Nc2nc3c(-c4ccc(Cl)cc4)nnn3c3ccccc23)CC1 (stereo not drawn)	none (no result: SW480 rereplic, MCF10A rereplic)
COc1ccc(C(=O)NNC(=S)NC(=O)c2ccc(OC)cc2)cc1	MCF10A rereplic inconclusive, KB-3-1 tox inconclusive
CC(=O)Nc1cc(C(=O)N2CCc3ccccc3C2)ccc1Sc1ccc(C)cc1	MCF10A rereplic 20.6µM, KB-V1 cytotox inconclusive
COc1ccc(Cl)cc1S(=O)(=O)n1cnc2ccccc21	KB-V1 cytotox inconclusive
Cc1ccc(S(=O)(=O)c2cc3c(=O)n4ccccc4nc3n(Cc3ccco3)c2=N)cc1C	SW480 rereplic inconclusive, MCF10A rereplic inconclusive
O=C(Cc1cccs1)NCCSc1c(-c2ccc(Cl)cc2)[nH]c2ccccc12	SW480 rereplic inconclusive, MCF10A rereplic 20.6µM, PINK1 modulator inconclusive, KB-3-1 tox inconclusive
Cn1c(Cc2cccs2)nnc1SCc1nc2ccccc2[nH]1	none
Cc1ccc(N2CCOCC2)c2c1C(=O)c1ccccc1C2=O	MCF10A rereplic inconclusive, KB-V1 cytotox 14.6µM
O=C(Nc1ccc2nc(SCC(=O)N3CCOCC3)sc2c1)c1cccc(Cl)c1	none (no result: SW480 rereplic, MCF10A rereplic, KB-V1 cytotox, KB-3-1 tox)
CCc1cc2c(NCC(=O)O)ncnc2s1	none
O=C(c1ccccc1)c1sc(N2CCCCCC2)nc1-c1ccccc1	MCF10A rereplic inconclusive, KB-V1 cytotox inconclusive, KB-3-1 tox inconclusive
COc1ccc(C(=O)/C=C/C(=O)N(Cc2ccc(F)cc2)C(C(=O)NC2CCCCC2)c2ccncc2)c(O)c1 (stereo not drawn)	SW480 rereplic inconclusive, KB-V1 cytotox 0.73µM, PINK1 modulator inconclusive, KB-3-1 tox inconclusive
O=C1NC[C@H](Cc2ccccc2)N(CC2CCN(CCC34CC5CC(CC(C5)C3)C4)CC2)C1=O	none
COc1ccc(-n2nc(C(=O)NCC(=O)N3CCC(C)CC3)c3ccccc3c2=O)cc1Cl	none
CCCCc1cc(=O)oc2cc(C)cc(OCC(=O)N3C[C@H]4C[C@@H](C3)c3cccc(=O)n3C4)c12	SW480 rereplic 1.84µM, MCF10A rereplic inconclusive, KB-3-1 tox inconclusive
Cc1oc2c(c1C(=O)NCc1cccnc1)C(=O)c1ccccc1C2=O	MCF10A rereplic inconclusive, KB-V1 cytotox 2.6µM, KB-3-1 tox inconclusive
Cc1cc(C)c(OCC(=O)Nc2nc(-c3ccccn3)cs2)c(C)c1	KB-V1 cytotox 6.51µM, KB-3-1 tox inconclusive
Cc1ccccc1C(=O)Nc1ccc(Cl)cn1	SW480 rereplic inconclusive, KB-V1 cytotox inconclusive, KB-3-1 tox inconclusive
COc1cccc(CNc2ccc(N3CCC(C)CC3)cc2)c1OC	KB-V1 cytotox 20.6µM, PINK1 modulator inconclusive, KB-3-1 tox 20.6µM
O=C(Nc1ccsc1C(=O)NC1CCCCC1)c1ccccc1	KB-V1 cytotox 4.61µM
Cc1ccc2nc(SCC(=O)NCC3Cc4cccc(-c5nc(C)cnc5C)c4O3)[nH]c2c1 (stereo not drawn)	none (no result: SW480 rereplic, MCF10A rereplic, KB-V1 cytotox, KB-3-1 tox)
CCOC(=O)CSc1nc(C2CC2)cc(-c2ccc(Cl)cc2)c1C#N	KB-V1 cytotox 21µM
CCN(Cc1ccccc1)S(=O)(=O)c1ccc(S(=O)(=O)N(Cc2ccccn2)Cc2ccco2)cc1	PINK1 modulator 11.2µM
COc1ccc(N2CCN(C(=O)CCNS(=O)(=O)c3ccc(C)cc3)CC2)cc1	none
COc1ccccc1-c1ccc(/C=C2\C=CC(=O)O2)o1	SW480 rereplic inconclusive, MCF10A rereplic 20.6µM
COc1ccccc1NC(=O)c1ccc(CN(c2cc(Cl)ccc2C)S(=O)(=O)c2ccccc2)cc1	none
O=C(Nc1ccc(Cl)cn1)c1cccc2c(Br)cccc12	SW480 rereplic inconclusive, MCF10A rereplic inconclusive, KB-3-1 tox 12µM
COc1ccc(NC(=S)N(CCc2c(C)[nH]c3ccc(C)cc23)Cc2cccs2)cc1	KB-V1 cytotox inconclusive, KB-3-1 tox inconclusive
CN1CCC(N2CCN(C3CN(Cc4ccc(F)cc4)S(=O)(=O)C3)CC2)CC1 (stereo not drawn)	none (no result: SW480 rereplic, MCF10A rereplic)
Cc1ccc(C(C)(C)C)cc1S(=O)(=O)N1CC(=O)Nc2ccccc21	KB-V1 cytotox inconclusive
O=C(NCc1nnc2n1CCN(Cc1cccc(C(F)(F)F)c1)CC2)c1ccncc1	none (no result: SW480 rereplic, MCF10A rereplic, KB-V1 cytotox, KB-3-1 tox)
CCOc1ccc(CN2C(=O)c3ccccc3Sc3ccc(C(=O)N4CCN(C)CC4)cc32)cc1	none (no result: SW480 rereplic, MCF10A rereplic)
O=C(N[C@H]1CCC(=O)N(CCSc2ccc(Br)cc2)CC1)OCc1ccccc1	KB-V1 cytotox 20.6µM!, KB-3-1 tox inconclusive
Cc1ccc(OCCC(=O)N2CCN(c3ccc(O)cc3)CC2)cc1	SW480 rereplic 7.31µM, MCF10A rereplic inconclusive, KB-3-1 tox inconclusive
COc1ccc(C(=O)NCCn2cc(SCC(=O)Nc3ccc4c(c3)OCCO4)c3ccccc32)cc1OC	KB-V1 cytotox inconclusive (no result: SW480 rereplic, MCF10A rereplic)
CCCCCCNC(=O)C(C#N)c1nc2ccccc2nc1N1CCOCC1 (stereo not drawn)	PINK1 modulator inconclusive
COc1ccc(C2=NC(c3ccccc3)CO2)cc1 (stereo not drawn)	none (no result: KB-V1 cytotox, PINK1 modulator, KB-3-1 tox)
c1csc(CNc2ccnc(-c3ccoc3)n2)c1	none (no result: SW480 rereplic, MCF10A rereplic, KB-V1 cytotox, KB-3-1 tox)
CCOc1ccc2nc(SCC(=O)c3ccc(C)s3)sc2c1	none
CCCCC1CCC(C(=O)Nc2ccc(N3CCOCC3)cc2N2CCOCC2)CC1 (stereo not drawn)	none
COc1ccccc1C(CCNCc1ccc(N(C)C)cc1)c1ccc(OC(C)C)cc1 (stereo not drawn)	SW480 rereplic inconclusive, KB-3-1 tox inconclusive
